# Measurements: the supplement of paper PMC3342239
# Structures can show the parent of a compound that is named as a salt.
# Test system: Saccharomyces cerevisiae
# Test: fraction of cells in G1 phase (DNA content, flow cytometry); higher = more cells with unreplicated DNA (G1 delay)
# Settings: temperature: 30 C; YPD; JTY2953 pdr5 snq2 (sensitized); drug added to: cultures diluted from stationary phase; 6-7 h
# Summary of the method: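 Overnight cultures of sensitized JTY2953 were diluted 1∶200 into drug at a final 20 µg/ml and fixed after 6–7 h, and further runs treated dividing JTY2953 or BY4741, fixing them 6 h and 4.33 h later respectively. All growth used YPD at 30°C with S. cerevisiae and library drugs. After ethanol fixation and SYTOX Green staining, flow cytometry recorded 10,000 events. The G1 fraction equals the Dean-Jett-Fox G1 peak area over the G1 plus G2/M areas.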
row,Structure (SMILES),fraction of cells in G1 phase
1,Cc1c(O)cccc1C(=O)N[C@@H](CSc1ccccc1)[C@H](O)CN1C[C@H]2CCCC[C@H]2C[C@H]1C(=O)NC(C)(C)C [Nelfinavir Mesylate] (30.1249 µM),0.487
2,CCN(CC)C(=O)/C(C#N)=C/c1cc(O)c(O)c([N+](=O)[O-])c1 [Entacapone] (65.5109 µM),0.508
3,CC(=O)OCC[N+](C)(C)C [Acetylcholine Cl] (136.789 µM),0.483
4,O=C1CN2Cc3c(ccc(Cl)c3Cl)N=C2N1 [Anagrelide] (78.0967 µM),0.469
5,Clc1ccccc1CN1CCc2sccc2C1 [Ticlopidine HCl] (75.8175 µM),0.505
6,Cc1onc(-c2ccccc2)c1C(=O)N[C@@H]1C(=O)N2[C@@H]1SC(C)(C)[C@@H]2C(=O)O [Oxacillin sodium monohydrate] (49.9455 µM),0.486
7,COc1cc2c(cc1OC)-c1c/c(=N\c3c(C)cc(C)cc3C)n(C)c(=O)n1CC2 [Trequinsin HCl] (45.2489 µM),0.425
8,CC1(C)C[C@@H]1C(=O)N/C(=C\CCCCSC[C@H](N)C(=O)O)C(=O)O [Cilastatin] (55.7942 µM),0.484
9,C=C[C@H]1CN2CC[C@H]1C[C@H]2[C@H](O)c1ccnc2ccc(OC)cc12 [Quinine] (55.417 µM),0.5
10,CC(=O)Oc1ccccc1C(=O)O [Acetylsalicylic acid] (111.011 µM),0.49
11,C#C[C@]1(O)CC[C@H]2[C@@H]3CCC4=CC(=O)CC[C@@H]4[C@H]3CC[C@@]21C [Norethindrone] (67.0176 µM),0.552
12,C[C@H]1[C@H](OC(=O)CCC(=O)O)O[C@@H]2O[C@@]3(C)CC[C@H]4[C@H](C)CC[C@@H]1[C@@]24OO3 [Artesunate] (52.025 µM),0.556
13,CN[C@@H]1[C@H](O)[C@H](NC)[C@H]2O[C@@]3(O)C(=O)C[C@@H](C)O[C@H]3O[C@@H]2[C@H]1O [Spectinomycin] (60.1763 µM),0.485
14,CS(=O)(=O)c1ccc([C@H](O)[C@@H](COC(=O)CN)NC(=O)C(Cl)Cl)cc1 [Thiamphenicol glycinate] (48.3934 µM),0.478
15,O=C1C(=O)c2ccccc2C(O)=C1C1CCC(c2ccc(Cl)cc2)CC1 (stereo not drawn) [Atovaquone] (54.5185 µM),0.493
16,O=c1[nH]c(=O)n([C@H]2C[C@H](O)[C@@H](CO)O2)cc1F [Floxuridine] (81.2358 µM),0.514
17,CC(C)C(=O)Nc1ccc([N+](=O)[O-])c(C(F)(F)F)c1 [Flutamide] (72.4068 µM),0.526
18,CCN1CCC[C@H]1CNC(=O)c1c(O)c(Cl)cc(Cl)c1OC [Raclopride l-tartrate s(-)] (57.5963 µM),0.521
19,O=NN(CCCl)C(=O)NC1CCCCC1 [Lomustine] (85.5799 µM),0.451

row,Structure (SMILES),fraction of cells in G1 phase
1,Nc1nc(Cl)nc2c1ncn2[C@@H]1O[C@H](CO)[C@@H](O)[C@@H]1F [Clofarabine] (65.8583 µM),0.465
2,CC(COc1ccccc1)N(CCCl)Cc1ccccc1 (stereo not drawn) [Phenoxybenzamine HCl] (58.7717 µM),0.514
3,CC(C)(C#N)c1cc(Cn2cncn2)cc(C(C)(C)C#N)c1 [Anastrozole] (68.1723 µM),0.518
4,CCCc1nc2c(C)cc(-c3nc4ccccc4n3C)cc2n1Cc1ccc(-c2ccccc2C(=O)O)cc1 [Telmisartan] (38.8627 µM),0.543
5,CN(C)CCC(c1ccc(Cl)cc1)c1ccccn1 (stereo not drawn) [Chlorpheniramine maleate] (72.7812 µM),0.452
6,CNCCCC12CCC(c3ccccc31)c1ccccc12 [Maprotiline HCl] (72.0947 µM),0.475
7,Nc1nc2c(ncn2COCCO)c(=O)[nH]1 [Acycloguanosine] (88.8066 µM),0.472
8,O=C(NCCNCC(O)COc1ccc(O)cc1)N1CCOCC1 (stereo not drawn) [Xamoterol hemifumarate] (58.9284 µM),0.518
9,CC[C@H](C)C(=O)O[C@H]1CCC=C2C=C[C@H](C)[C@H](CC[C@@H]3C[C@@H](O)CC(=O)O3)[C@H]21 [Mevastatin] (51.2132 µM),0.502
10,CC(c1cc2ccccc2s1)N(O)C(N)=O (stereo not drawn) [Zileuton] (84.6401 µM),0.53
11,CC(C)[C@H](N)C(=O)OCCOCn1cnc2c(=O)nc(N)[nH]c21 [Valaciclovir] (61.6633 µM),0.465
12,N=c1ccn2c(n1)O[C@H]1[C@H](O)[C@@H](CO)O[C@H]12 [Cyclocytidine HCl] (88.8077 µM),0.484
13,CCCc1cc(C(N)=S)ccn1 [Prothionamide] (110.943 µM),0.482
14,CCn1cc(C(=O)O)c(=O)c2cc(F)c(N3CCNCC3)cc21 [Norfloxacin] (62.6295 µM),0.455
15,CCN(Cc1ccncc1)C(=O)C(CO)c1ccccc1 (stereo not drawn) [Tropicamide] (70.3331 µM),0.521
16,COc1ccc(C2CNC(=O)C2)cc1OC1CCCC1 (stereo not drawn) [Rolipram] (72.6347 µM),0.497
17,COc1cc2nc(N3CCN(C(=O)C4COc5ccccc5O4)CC3)nc(N)c2cc1OC (stereo not drawn) [Doxazosin mesylate] (44.2981 µM),0.442
18,COc1c(C)c2c(c(O)c1C/C=C(\C)CCC(=O)OCCN1CCOCC1)C(=O)OC2 [Mycophenolate mofetil] (46.1355 µM),0.513
19,COc1ccccc1OCCNCC(O)COc1cccc2[nH]c3ccccc3c12 (stereo not drawn) [Carvedilol] (49.2022 µM),0.525
